# From paper PMC4336329 (PLoS ONE, 2015)
# The whole screen tested about 310,000 compounds, of which about 2,200 (0.71%) showed an effect of 50% or more. The effect is printed as a negative number. This excerpt belongs to a sample that is enriched for strong results.
# Molecular target: human ether-à-go-go-related gene (hERG) potassium channel (human, UniProt Q12809)
# Test: primary screen, population patch clamp on CHO cells stably expressing hERG; higher = less effect of the substance
# Sequence of human ether-à-go-go-related gene (hERG) potassium channel (Q12809 whole entry, looked up): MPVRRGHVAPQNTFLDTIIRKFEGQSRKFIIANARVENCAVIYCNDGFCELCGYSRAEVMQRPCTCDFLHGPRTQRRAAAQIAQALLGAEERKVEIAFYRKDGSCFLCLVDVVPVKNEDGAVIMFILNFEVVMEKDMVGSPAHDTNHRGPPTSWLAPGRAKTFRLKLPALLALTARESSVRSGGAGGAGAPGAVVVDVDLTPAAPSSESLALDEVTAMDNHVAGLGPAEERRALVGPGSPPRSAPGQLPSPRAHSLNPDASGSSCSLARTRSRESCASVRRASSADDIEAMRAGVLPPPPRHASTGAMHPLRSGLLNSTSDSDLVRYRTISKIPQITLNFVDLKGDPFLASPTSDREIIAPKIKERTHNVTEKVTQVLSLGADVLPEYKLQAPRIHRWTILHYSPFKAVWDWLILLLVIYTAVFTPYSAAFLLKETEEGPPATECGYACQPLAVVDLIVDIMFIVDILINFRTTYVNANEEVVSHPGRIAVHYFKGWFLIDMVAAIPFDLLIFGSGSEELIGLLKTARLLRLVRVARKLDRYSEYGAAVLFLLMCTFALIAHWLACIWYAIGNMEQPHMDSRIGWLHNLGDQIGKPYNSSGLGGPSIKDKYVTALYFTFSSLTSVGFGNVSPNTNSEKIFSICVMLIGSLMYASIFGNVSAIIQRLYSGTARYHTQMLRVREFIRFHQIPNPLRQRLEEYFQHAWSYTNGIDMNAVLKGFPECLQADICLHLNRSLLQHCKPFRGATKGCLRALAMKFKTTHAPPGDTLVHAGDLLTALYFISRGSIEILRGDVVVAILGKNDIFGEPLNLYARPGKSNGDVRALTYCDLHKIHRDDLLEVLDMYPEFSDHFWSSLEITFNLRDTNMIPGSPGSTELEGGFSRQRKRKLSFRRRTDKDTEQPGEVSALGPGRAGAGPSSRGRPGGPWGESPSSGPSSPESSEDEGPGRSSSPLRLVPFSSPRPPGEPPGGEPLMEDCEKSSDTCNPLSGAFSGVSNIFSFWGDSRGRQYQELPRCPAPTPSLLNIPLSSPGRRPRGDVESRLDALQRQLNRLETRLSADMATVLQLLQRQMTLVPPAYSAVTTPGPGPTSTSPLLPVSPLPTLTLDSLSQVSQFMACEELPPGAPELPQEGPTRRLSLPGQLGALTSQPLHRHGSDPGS
row,Compound,"hERG current change (%, negative = inhibition) at 1uM [%]"
1,CC(C)(C)c1nc2ccccc2[nH]1,10.8
2,CCOc1cc(C2/C(=C(/O)c3ccc(OC(C)C)cc3)C(=O)C(=O)N2CCCOC)ccc1O (centres unmarked),21.3
3,COc1ccc(C(=O)C2CCCN(Cc3cnc(C)s3)C2)cc1OC (centres unmarked),2.68
4,Cc1csc(NC(=O)CSc2nnc(-c3ccoc3C)n2Cc2ccco2)n1,-78.4
5,CCOC(=O)C1(CCOC)CCN(Cc2cccc(OCc3ccccc3)c2)CC1,3.99
6,Cc1cc(C)nc(SCc2n[nH]c(=S)n2C)n1,7.9
7,CC(C)c1csc(CN2CCC(N3CCC(C(=O)NCC4CCCO4)CC3)CC2)n1 (centres unmarked),9.96
8,Cc1oc(-c2ccccc2Cl)nc1CN1C(=O)CN=C(c2ccccc2)c2ccccc21,9.3
9,COc1ccc(Oc2nc(SC)nc3ccccc23)cc1,2.03
10,Cc1ccc(OCC(=O)N2CCN(C(=O)c3ccc([N+](=O)[O-])cc3)CC2)cc1,-19.5
11,COc1ccccc1CNC(=O)C1CCCN(S(=O)(=O)c2cccc3cccnc23)C1 (centres unmarked),0.692
12,CCN(CC)CCn1c(=N)n(CC(O)COc2ccccc2)c2ccccc21.Cl (centres unmarked),-20.5
13,CCn1c2ccccc2c2cc(NC(=O)COC(=O)c3ccccc3O)ccc21,15
14,[O-]/C(=C(\C(=S)NCc1ccccc1)[n+]1ccccc1)c1ccc(Cl)s1,0.527
15,Cc1cccn2c(=O)c3cc(C(=O)NC4CCCC4)c(=N)n(C4CCCC4)c3nc12,-87
16,CCOC(=O)c1nc(Nc2ccc(C(=O)O)cc2)c2ccccc2n1.Cl,11.2
17,COCCN1Cc2cc3cc(C)ccc3nc2SC1=Nc1ccc(OC)cc1,9.8
18,CCc1ccc2[nH]c(=O)c(CN(CCN(CC)CC)C(=O)NC3CCCCC3)cc2c1,-51.5
19,Cc1nc2nc(C)c(CCC(=O)N3CCc4ccccc43)c(C)n2n1,-36.3
20,Cc1ccc(C(OCC(O)CN2CCCCC2)c2ccccc2)cc1 (centres unmarked),-68.6
21,COc1ccc2c(c1OC)CN(C)CCc1cc3c(cc1C(=O)C2)OCO3,-84
22,Cn1c(=O)c2c(nc(SCCN3CCCCC3)n2Cc2ccc(Cl)cc2)n(C)c1=O,-48.9
23,CCOC(=O)c1oc2ccccc2c1NC(=O)c1cccs1,0.447
24,Cc1oc(-c2cccc(Cl)c2)nc1CN1CCCC(C(=O)NCc2ccco2)C1 (centres unmarked),-45

row,Compound,"hERG current change (%, negative = inhibition) at 1uM [%]"
1,Cc1cc(C)c(S(=O)(=O)NCc2ccncc2)c(C)c1,5.64
2,Fc1ccc(-n2cc(CNCCc3ccccn3)c(-c3ccccc3Cl)n2)cc1,-78.2
3,CC(C)N1CCN(Cc2cccn2-c2ccccn2)CC1CCO (centres unmarked),-16
4,COC(=O)c1ccc(C(=O)NC2CC(C)(C)Cc3c2cnn3-c2ccc(F)cc2)nc1 (centres unmarked),-0.769
5,COC(=O)c1[nH]c2ccc(Br)cc2c1NC(=O)CN1CCCc2ccccc21,8.7
6,Cc1ccc(=O)n(C(C(=O)NCc2ccco2)C(=O)c2ccc(F)cc2)c1 (centres unmarked),6.1
7,O=C(NCCN1CCN(C(=O)c2cccc(Br)c2)CC1)C(=O)NCc1ccccc1,-11.2
8,CCN(CC)S(=O)(=O)c1ccc(S(=O)(=O)N2CCN(CCC#N)CC2)cc1,8.96
9,CC(C)c1csc(CN2CCN(Cc3ccc(F)cc3)C(CCO)C2)n1 (centres unmarked),-4.26
10,COC(=O)c1ccc(SCc2cnc(Cl)s2)cc1,7.26
11,O=C(NC1CC2CCCC(C1)N2S(=O)(=O)c1ccccc1)c1ccccc1 (centres unmarked),-9.46
12,COc1ccccc1C1CCN(Cc2ccc(C)cc2)CC1,-61.2
13,COc1ccc(C(=O)C2CCCN(Cc3ccccn3)C2)c(OC)c1 (centres unmarked),-3.83
14,O=C1C2CCCN2C(=O)N1CCN1CCN(c2ccccc2)CC1 (centres unmarked),-10.6
15,O=[N+]([O-])c1ccc(CN2CCOCCOCCN(Cc3ccc([N+](=O)[O-])cc3)CCOCC2)cc1,-86.9
16,CCC(=O)Nc1nnc(-c2ccco2)o1,2.56
17,N=c1c(C(=O)NCC2CCCO2)cc2c(=O)n3ccccc3nc2n1Cc1ccc(F)cc1 (centres unmarked),-82.7
18,O=C(NCCCn1cccn1)C1CCC(=O)N(Cc2ccccc2F)C1 (centres unmarked),7.05
19,COc1cc(OC)cc(C(=O)NNC(=O)c2ccc(S(=O)(=O)N(C)c3ccccc3OC)cc2)c1,13.2
20,Cc1ccc(C(=O)ON=C2CCN(c3ccc([N+](=O)[O-])cc3)CC2)cc1,-21.2
21,COc1cccc(-c2nnc(-c3ccco3)o2)c1,14.6
22,COc1ccc(CN(C)CC2CCCN(CCc3ccc(F)cc3)C2)cc1OC (centres unmarked),-8.47
23,COc1ccc(CCNC(=O)c2cc3c(=O)n4ccccc4nc3n(C3CCCCC3)c2=N)cc1OC,-61.9
